Shiga inhibitor – Shiga toxin inhibition; Vero cells, Shiga toxin protein synthesis inhibition reporter; inhibition, % at 38.7 µM; actives 9.2% (n = 290,000); AID 2315; in the data active means inhibition mostly above about 28%, no sharp cut-off; inactive means mostly below about 43%; further: 0% is about no effect
AMA1 RON2 block – disrupts binding of P. falciparum AMA1 to RON2; AlphaScreen AMA1-biotinylated RON2 peptide binding; Potency, µM (doses to about 58.2 µM), for inactives: top-dose activity change, negative = inhibition, hits mostly inhibitors; actives 0.2% (n = 360,000); AID 720542;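 further: potency means the concentration at half of the fitted maximal effect; 0% = vehicle wells and -100% = peptide control; nearly all actives have a fitted effect of over 45% in size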
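AMA1 (3D7) with his tag at 25 nM final met compounds first, then biotinylated RON2 peptide at 25 nM; detection used donor plus acceptor beads, 10 µg/mL apiece, read by AlphaScreen after 30 min at room temperature.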
Pf growth 48h – inhibits P. falciparum growth in the first generation, 48 h; P. falciparum luciferase growth in erythrocytes, 48 h; Potency, µM (highest dose often 28.7 µM), inactives show at the highest dose activity change, negative = inhibition, usual class: inhibitors; actives 5.9% (n = 310,000); AID 504832; further: potency means the concentration at half of the fitted maximal effect; on the % scale 0 is the no-effect control and ±100 the full control effect
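Here the parasites carry a stable luciferase gene and grow inside erythrocytes in Albumax-based RPMI medium with compound for one erythrocytic cycle. Activity is scored as loss of luminescent signal.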
HCV inh – blocks hepatitis C virus | AID 651820 | Potency, µM (top dose mostly 41.8 µM), without a hit: at the highest dose activity change, negative = inhibition, hits mostly inhibitors | actives 3.4% (n = 340,000) | Huh7.5.1 HCVcc-Cre infection, luciferase reporter, 44 h; further: potency means the concentration at half of the fitted maximal effect; on the % scale 0 is the no-effect control and ±100 the full control effect
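Infectious HCVcc-Cre (~0.5 moi) was added to cells just after compound, with cells seeded 4 h earlier at 1,000 per well. Luciferase activity after 44 h culture reported infection; substrate was incubated 15 min at room temperature before reading.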
Pf growth 96h – P. falciparum growth inhibition at 96 hours. P. falciparum luciferase reporter growth, 96 h. Potency, µM (series often up to 28.7 µM), for the others: top-dose activity change, negative = inhibition, usual class: inhibitors. actives 6.9% (n = 320,000); further: potency means the concentration at half of the fitted maximal effect; on the % scale 0 is the no-effect control and ±100 the full control effect
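P. falciparum expressing integrated firefly luciferase, in erythrocytes at 2% hematocrit, 0.05% parasitemia, incubated with compounds 96 h at 37 C, 5% CO2. Growth inhibition read as loss of luminescence; two-generation exposure targets delayed-death apicoplast inhibitors.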
CHX counter – counter-screen for Shiga toxin inhibitors: cycloheximide protein synthesis inhibition; actives 12% (n = 300,000); cell reporter, cycloheximide protein synthesis inhibition counterscreen; max response, %; in the data active means max response mostly above about 13%, no sharp cut-off; inactive means mostly below about 14%; further: read at 38.3 µM for the half of the compounds with a filed dose; 0% is about no effect
* hit, by the source's call. Shown are actives, neighbours in structure and some others; about 21% of the full set was active somewhere. Unless noted, the call rests on the fitted dose curve; in most records, active means well fitted curve in the direction sought with a large enough effect; inconclusive means small, poorly fitted or top-dose-only effect, or another doubt; inactive means no such curve, though single readings can be large; an effect the other way counts as inactive or inconclusive.

C[C@H]1COc2cccc(N3CCC[C@H]3CO)c2S(=O)(=O)N1 was read as AMA1 RON2 block 0.6%.
For O=C(NCCc1cccs1)Nc1nnc([C@H]2C[C@H](O)[C@@H](CO)O2)s1 the results were AMA1 RON2 block 4.9%.
Screening O=C(Cn1cnc2cc([N+](=O)[O-])ccc2c1=O)NC1CCS(=O)(=O)C1 (stereo unspecified) returned Shiga inhibitor -4.7, AMA1 RON2 block -12.8%, Pf growth 48h -17.9%, HCV inh 9.2%, Pf growth 96h 27.2% and CHX counter -3.0.
Screening COc1ccc(C(=O)Cc2ccc(OC)c(OC)c2)cc1 returned Shiga inhibitor 53.1*, AMA1 RON2 block -6.7%, HCV inh inconclusive, Pf growth 96h 69.9% and CHX counter 55.6*.
Screening COc1ccc(-c2cc(-c3ccccc3)nc(Cl)n2)cc1OC returned Shiga inhibitor 25.6, AMA1 RON2 block 64.6%, Pf growth 48h 42.0%, HCV inh inconclusive, Pf growth 96h inconclusive and CHX counter 13.8*.
Screening Cc1noc(C)c1COC(=O)c1cc2c(C)nn(-c3ccc(F)cc3)c2s1 returned Shiga inhibitor 2.7, AMA1 RON2 block 8.2%, Pf growth 48h 0.3%, HCV inh -2.6%, Pf growth 96h 11.6% and CHX counter -4.4.
`Cc1cc(=O)oc2cc3oc(=O)cc(C)c3cc12` gave AMA1 RON2 block 13.6%, Pf growth 48h 3.0%, HCV inh 8.8%, Pf growth 96h 4.65µM* and CHX counter 1.4.
For Cc1ccc(CN2C(=O)c3ccccc3Sc3ccc(C(=O)NCCCN4CCOCC4)cc32)cc1 the results were Shiga inhibitor -17.1, AMA1 RON2 block 4.9%, Pf growth 48h 11.7µM*, HCV inh 32.2%, Pf growth 96h 43.9% and CHX counter 1.9.
For C[C@H](NC(=O)N1CCn2c1nc1ccccc12)C(=O)N1CCCCC1 the results were Shiga inhibitor 19.2, AMA1 RON2 block 127.0%, Pf growth 48h 12.6%, HCV inh 9.5%, Pf growth 96h 22.6% and CHX counter -5.1.
O=C(COC(=O)c1c[nH]c2ccccc12)NC1CCCCC1 was read as AMA1 RON2 block -1.8%, Pf growth 48h 10.0%, HCV inh inconclusive and Pf growth 96h 16.7%.
O=C(Nc1cccc(Cl)c1)Nc1ccccc1C(=O)NCc1ccco1 was read as Shiga inhibitor 55.2*, AMA1 RON2 block -10.2%, HCV inh inconclusive, Pf growth 96h inconclusive and CHX counter 32.4*.
O=c1c(-c2ccccc2Cl)coc2c(CN3CCCCC3)c(O)ccc12 was read as Shiga inhibitor -5.6, AMA1 RON2 block 16.3%, Pf growth 48h inconclusive, HCV inh 13.8%, Pf growth 96h inconclusive and CHX counter 1.4.
For Cc1nc(C)c(-c2ccc(SCc3ccccc3F)nn2)s1 the results were Shiga inhibitor 118.7*, AMA1 RON2 block -5.9%, Pf growth 48h 55.4%, HCV inh -24.3%, Pf growth 96h 27.5% and CHX counter 32.5*.
For N#CC(C(=O)Nc1ccc(Cl)c(Cl)c1)=C1Nc2ccccc2N1 the results were Shiga inhibitor -13.5, AMA1 RON2 block 61.2%, Pf growth 48h 7.3%, HCV inh -6.1%, Pf growth 96h 2.62µM* and CHX counter 11.1.
`CCOC(=O)c1sc(NC(=O)CSc2nnnn2-c2ccc(C)cc2)c(C(=O)OCC)c1C` gave Shiga inhibitor -3.4, AMA1 RON2 block -8.7%, Pf growth 48h inconclusive, HCV inh inconclusive, Pf growth 96h 5.22µM* and CHX counter 1.4.
`COc1ccc(/C=C/C(=O)Nc2ccc(OC)cc2[N+](=O)[O-])cc1` gave Shiga inhibitor -2.2, AMA1 RON2 block -18.5%, Pf growth 48h 10.7%, HCV inh -7.6%, Pf growth 96h 19.5% and CHX counter -1.2.
Screening Cc1ccc(CNC(=O)C2(S(=O)(=O)c3ccccc3)CC=CC2)cc1 returned Shiga inhibitor 43.7*, AMA1 RON2 block 0.0%, Pf growth 48h 62.9%, HCV inh 2.6%, Pf growth 96h 83.6% and CHX counter 40.6*.
Screening COc1ccc(S(=O)(=O)N(Cc2ccccc2)c2ccccc2C(=O)Nc2ccccc2C(=O)NCc2ccco2)cc1 returned Shiga inhibitor -0.9, AMA1 RON2 block -15.2%, Pf growth 48h 13.1µM*, HCV inh inconclusive, Pf growth 96h inactive and CHX counter 19.5.
Screening O=C(O)c1nn2cc(CCO)cnc2c1Cl returned Shiga inhibitor 17.9, AMA1 RON2 block 1.0%, Pf growth 48h inconclusive, HCV inh 16.4%, Pf growth 96h 50.0% and CHX counter 1.4.
For COc1ccc(COC(=O)c2cccc(S(=O)(=O)N3CCN(C(C)=O)CC3)c2)cc1F the results were AMA1 RON2 block 0.4%, Pf growth 48h inconclusive, HCV inh -22.7% and Pf growth 96h inconclusive.
Screening COc1ccc2nc(NC(=O)c3ccccc3C(=O)O)sc2c1 returned Shiga inhibitor -4.1, AMA1 RON2 block 42.7%, Pf growth 48h -83.6%, HCV inh 6.6%, Pf growth 96h 5.6% and CHX counter 8.8.
Cc1nc(-c2cc(-c3ccc(Cl)cc3)no2)cs1 was read as Shiga inhibitor 83.2*, AMA1 RON2 block -3.8%, Pf growth 48h 284.6%, HCV inh -18.9%, Pf growth 96h 366.2% and CHX counter 52.3*.
For CCc1nc2ccc(C(=O)Nc3ccc4c(c3)OCC(=O)N4)cn2c1N(C)C(=O)C1CCCCC1 the results were AMA1 RON2 block -2.2%.
`Cc1ccc(C(=O)/C=C/Nc2ccc([N+](=O)[O-])cc2Br)cc1` gave Shiga inhibitor 77.0*, AMA1 RON2 block 14.8%, Pf growth 48h 112.0%, HCV inh 10.9%, Pf growth 96h 215.2% and CHX counter 67.3*.
`O=[N+]([O-])c1ccc(N/N=C\c2cccn2-c2ccccc2)nc1` gave Shiga inhibitor 13.0, AMA1 RON2 block inconclusive, Pf growth 48h inconclusive, HCV inh inconclusive, Pf growth 96h inconclusive and CHX counter 16.8*.
For Cc1ccc(S(=O)(=O)N2CCN(C(=O)CSCc3ccc(C(C)C)cc3)CC2)cc1 the results were AMA1 RON2 block -6.4%, Pf growth 48h 9.28µM*, HCV inh inconclusive and Pf growth 96h inconclusive.
